Unmarked numbers belong to inactive results. Results filed as inconclusive are left out. Activity calls are given as the source filed them. Unless noted, calls follow the shape of the dose curve; as a rule, active = well fitted curve in the direction sought with a large enough effect; inconclusive = small, poorly fitted or top-dose-only effect, or another doubt; inactive = no such curve, though single readings can be large; an effect the other way counts as inactive or inconclusive.

A short description of experiment [1]: Cell Viability - BJ (AID 421; calls by dose curve;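 also: potency is read from the fitted curve at half-maximal effect; cells exposed to compound for 40 hours at 37 °C before readout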). The settings on record: BJ fibroblast viability, qHTS. The gist of the method: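 Normal human BJ foreskin fibroblasts, 1500/well in complete medium, treated 40 hr at 37 °C. Cellular ATP by CellTiter-Glo luminescence; normalized to DMSO and 100 uM tamoxifen, AC50 from Hill fit.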
Background: qHTS replaces the single test concentration by a dilution series.

Experiment [2] can be described thus: Cell Viability - HepG2 (AID 433; calls by dose curve;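 also: potency is read from the fitted curve at half-maximal effect; cells exposed to compound for 40 hours; potency for ATP loss meaning cytotoxicity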). The settings on record: qHTS. The gist of the method:
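HepG2 hepatocellular carcinoma cells (1500/well) were treated with compounds for 40 h at 37 °C in complete medium; intracellular ATP was read by CellTiter-Glo luminescence. Data were normalized to DMSO and 100 uM tamoxifen, and AC50 came from Hill fits.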

Experiment [3] can be described thus: Cell Viability - MRC5 (AID 434; calls by dose curve;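 also: potency is read from the fitted curve at half-maximal effect; cells exposed to compound for 40 hours at 37 °C; potency reflects cytotoxicity seen as loss of intracellular ATP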). Particulars: MRC5 lung fibroblast viability, qHTS. The essentials:
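AC50 values come from Hill-equation fits of intracellular ATP loss, measured by CellTiter-Glo luminescence. Normal lung fibroblasts (MRC5) had 40 hr compound treatment at 37 C, normalized between DMSO and 100 uM tamoxifen.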

A short description of experiment [4]: Cell Viability - N2a (AID 540).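 Also: plate controls were DMSO alone for no effect and tamoxifen control for full effect; nearly all actives have a fitted effect of over 45% in size.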 Particulars: N2a mouse neuroblastoma cell viability; at 92.2 µM (top of the series). The essentials:
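N2a mouse neuroblastoma, 1500 cells/well, 5 hr settle; compound 40 hr, 37 °C; CellTiter-Glo 20 min RT; luminescence; Hill-fit AC50.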

Experiment [5] can be described thus: Cell Viability - HUV-EC-C (AID 542).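 Also: cells exposed to compound for 40 hours; % is scaled to controls: 0 for no effect and ±100 for the full control effect; nearly all actives have a fitted effect of over 35% in size.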 The gist of the method: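 Luminescent ATP read-out (CellTiter-Glo, 20 min room temperature) after 40 hr compound treatment of HUV-EC-C cells at 37 °C. Concentration-response data fitted with the standard Hill equation to give AC50; tamoxifen and doxorubicin served as positive controls.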
A short description of experiment [6]: Cell Viability - SH-SY5Y (AID 544).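 Also: cells exposed to compound for 40 hours; nearly all actives have a fitted effect of over 55% in size.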 The settings on record: SH-SY5Y neuroblastoma cell viability; viability change, negative = cytotoxic: at 92.2 µM (top of the series). The gist of the method:
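SH-SY5Y, 1500 cells/well, 5 hr pre-incubation 37 °C; cpd 40 hr 37 °C; CellTiter-Glo 20 min RT; luminescence (ATP) read. qHTS concentration-response, Hill fit → AC50. Tamoxifen, doxorubicin as positive controls.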

Experiment [7] can be described thus: Cell Viability - Renal Proximal Tubule (AID 545).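 Also: cells exposed to compound for 40 hours; nearly all actives have a fitted effect of over 40% in size.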 The settings on record: renal proximal tubule cells viability; at 91.7 µM (top of the series), primary cells of rat origin unless noted. The gist of the method: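 Primary rat renal proximal tubule cells (1000/well) were treated with compounds for 40 hr at 37 °C in complete medium. Intracellular ATP was measured by CellTiter-Glo luminescence, and AC50 values came from Hill-equation fits of concentration-response data.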

Experiment [8] can be described thus: Cellular Toxicity (caspase-3) Jurkat (AID 655).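 Also: cells exposed to compound for 16 h at 37 °C before reading.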 The settings on record: Jurkat caspase-3 activation, luminescence, DMSO = 0%, tamoxifen = 100%; at 92.2 µM (top of the series). The essentials: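 Jurkat cells (5000/well) in complete medium were treated with compounds for 16 hr at 37 °C, then Caspase-Glo 3/7 luminescence was read after 20 min at room temperature. Data normalized to DMSO (basal) and 100 uM tamoxifen (100%); AC50 from Hill fit.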

The nature of experiment [9]: Cellular Toxicity (caspase-3) HUV-EC-C (AID 656). The gist of the method: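 HUV-EC-C endothelial cells, 1000/well, were pre-incubated 5 hr at 37°C, then exposed to compounds for 16 hr at 37°C. Caspase-Glo 3/7 luminescence was read after 20 min at room temperature. AC50 came from Hill fits, normalized to DMSO and 100 uM tamoxifen.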
Experiment [10] can be described thus: Cellular Toxicity (caspase-3) SHSY5Y (AID 657). The gist of the method: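 SH-SY5Y human neuroblastoma cells (1500/well) were treated with compounds for 16 h at 37 °C, then Caspase-Glo 3/7 luminescence was read after 1 h at room temperature. Data normalized to DMSO and 10 uM staurosporine; AC50 from Hill fits.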
Experiment [11] in a line: Cellular Toxicity (caspase-3) BJ (AID 658).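 Also: 0% = DMSO basal and 100% = 10 µM staurosporine.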 The gist of the method:
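Caspase-Glo 3/7 luminescence, read 1 hr after reagent at room temperature, in normal BJ fibroblasts exposed 16 hours at 37 °C. AC50 values from Hill-equation concentration-response, scaled between DMSO basal and 10 uM staurosporine as 100%.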

Experiment [12] can be described thus: Cellular Toxicity (caspase-3) MRC-5 (AID 659).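 Also: 0% = DMSO basal and 100% = 10 µM staurosporine.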 The essentials: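 Luminescent Caspase-Glo 3/7 read-out (1 h, room temperature) after a 16 h, 37 °C compound exposure of MRC-5 lung fibroblasts at 1500 cells/well. Concentration-response AC50 from Hill equation; 0% DMSO, 100% 10 uM staurosporine.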
Experiment [13] in a line: Cellular Toxicity (caspase-3) SK-N-SH (AID 661).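 Also: 0% = DMSO basal and 100% = 10 µM staurosporine.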 The gist of the method:
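Luminescent Caspase-Glo 3/7 read-out after 16 hr compound exposure of SK-N-SH neuroblastoma cells at 37 °C. Signal increase normalized to DMSO (basal) and 10 uM staurosporine (100%); AC50 from Hill equation fits of qHTS concentration-response data.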

Experiment [14] is described as follows: Cellular Toxicity (caspase-3) H-4-II-E (AID 663).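 Also: cells exposed to compound for 16 hr before readout.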 The essentials:
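Caspase 3/7 activation measured by luminescent aminoluciferin substrate cleavage after 16 hr compound treatment of H-4-II-E cells in complete medium. Increase normalized between DMSO (basal) and 100 uM tamoxifen (100%); Hill-equation AC50 from concentration-response.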

The nature of experiment [15]: Cellular Toxicity (caspase-3) Renal Proximal Tubule (AID 667).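 Also: cells exposed to compound for 16 hours at 37 °C before detection; 0% = DMSO basal and 100% = 10 µM staurosporine.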 The settings on record: renal proximal tubule cells; at 91.7 µM (top of the series), primary cells freshly taken from rat, solvent-only wells 0%, staurosporine 100% unless noted. The essentials:
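Primary rat proximal tubule cells, 1000/well, 5 h plating at 37 °C, then compound 16 h at 37 °C. Caspase-Glo 3/7 reagent, 1 h RT, luminescence. Normalized to DMSO (basal) and 10 uM staurosporine (100%); Hill-fit AC50.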

The nature of experiment [16]: qHTS Assay for Identification of Small Molecule Inducers of Hypoxia Response (AID 2120; active = well fitted curve in the direction sought with a large enough effect in the signal ratio, with a control signal flat, not every such curve was filed as active; the % refers to the signal ratio; also: 0% is about no effect). The essentials: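 Read-out: CCF4 FRET emission ratio 460nm/530nm (excitation 405nm), converted to %Activity, with AC50 fitted across a compound titration. ME-180 cells carried an HRE-driven beta-lactamase reporter; compound exposure 17 h, 37 degrees C.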
The nature of experiment [17]: qHTS assay for small molecule agonists of the antioxidant response element (ARE) signaling pathway measured by Nrf2-dependant transcriptional activity - cell viability counter screen (AID 720653; active = well fitted curve in the direction sought with a large enough effect in the repeat runs; an effect the other way counts as inactive or inconclusive; also: % is scaled to controls: 0 for no effect and ±100 for the full control effect). The settings on record: ARE-bla HepG2 viability, CellTiter-Glo ATP luminescence, 16 h; hits give low values. The gist of the method: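 Cytotoxicity counter screen: intracellular ATP quantified by CellTiter-Glo luminescence in the same ARE-bla HepG2 plates, after 16 h compound exposure and a 2 h beta-lactamase substrate step.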

The nature of experiment [18]: qHTS assay for cell viability of HEK293 cells (AID 743288). Also: % is scaled to controls: 0 for no effect and ±100 for the full control effect; nearly all actives have a fitted effect of over 50% in size. The settings on record: ATP luminescence (CellTiter-Glo), 18 h; max response: hits give low values. The essentials:
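After 18 h compound exposure at 37 C, parental HEK293 cells (2,000/well) are lysed with CellTiter-Glo and luminescence is read following 30 min at room temperature.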

Experiment [19] can be described thus: qHTS assay for cell viability of the p53RE-bla HCT-116 cell line (AID 743292). Also: % is scaled to controls: 0 for no effect and ±100 for the full control effect; nearly all actives have a fitted effect of over 55% in size. The essentials:
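After plating at 4,000 cells per well and a 5 h rest at 37 C, HCT-116 cells carrying p53RE-bla received test chemicals in DMSO. Sixteen hours later at 37 C, CellTiter-Glo was added and luminescence recorded following 30 min at room temperature.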

Experiment [20] is described as follows: KB-8-5-11 P-gp reporter qHTS against the NCATS DSHEA and TCM libraries (AID 1919977). Also: 0% is about no effect. The essentials:
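P-gp-overexpressing KB-8-5-11 cells (500/well) were plated in colchicine-free DMEM with 10% FBS, attached ~4 h, then exposed to substance titrations for ~72 h at 37C. Viability was read by CellTiter-Glo luminescence.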

For the compound `COC1=CC(=O)O[C@@H](/C=C/c2ccc3c(c2)OCO3)C1`, the Potency in experiment [1], in [2] and in experiment [3] was over 92 µM throughout. Moreover, the activity change, negative = cytotoxicity was -10.4% in [4] and -14.1% in experiment [7]. In addition, the Potency entry in [5], in experiment [6], in [19] and in experiment [20] was “inactive” in each case. The caspase-3 activation was -10% in [8] and -22.8% in experiment [15]. Also, the call in experiment [9], in experiment [10], in experiment [11], in [12], in experiment [13] and in experiment [14] was inactive. Further, in experiment [16], the compound was classed as inactive. Also, the max response was -10.1% in experiment [17] and -22% in [18].

As to `CCCCC[C@H](O)CC(=O)CCc1ccc(O)c(OC)c1`, in [20], the Potency entry is “inactive”.

As to `CC(C)=CCC[C@](C)(O[C@@H]1O[C@H](CO)[C@@H](O)[C@H](O)[C@H]1O)[C@H]1CC[C@]2(C)[C@@H]1[C@H](O)C[C@@H]1[C@@]3(C)CC[C@H](O)C(C)(C)[C@@H]3[C@@H](O[C@@H]3O[C@H](CO)[C@@H](O)[C@H](O)[C@H]3O[C@@H]3O[C@@H](C)[C@H](O)[C@@H](O)[C@H]3O)C[C@]12C`, the Potency result in experiment [20] is “inactive”.

As for `C[C@@H]1O[C@@H](OC[C@H]2OC(Oc3c(-c4ccc(O)c(O)c4)oc4cc(O)cc(O)c4c3=O)[C@H](O)[C@@H](O)[C@@H]2O)[C@H](O)[C@H](O)[C@H]1O` (stereo partly drawn), the Potency entry in experiment [20] is “inactive”.

With `Oc1cc(O)c2c(c1)OC(c1ccc(O)c(O)c1)C(O)C2` (stereo not drawn), in experiment [20], the Potency result was “inactive”.

With `C=C1[C@H]2CC[C@H](C(=O)O)[C@@]23CC[C@H](C3)C1(C)C`, the Potency result in [20] was “inactive”.

Take `C=C(C)[C@H]1CC=C(C)CC1`: in [20], the Potency result is “inactive”.

With `CCCCC/C=C/C(=O)CCc1ccc(O)c(OC)c1`, the Potency result in experiment [20] is “inactive”.

Take `C=C1C[C@]23CC[C@H]4[C@@](C)(CCC[C@@]4(C)C(=O)O)[C@@H]2CC[C@@]1(O[C@@H]1O[C@H](CO)[C@@H](O)[C@H](O)[C@H]1O[C@@H]1O[C@H](CO)[C@@H](O)[C@H](O)[C@H]1O)C3`: the Potency result in experiment [20] was “inactive”.

For the compound `CC1(C)CC[C@]2(C(=O)O)CC[C@]3(C)C(=CCC4[C@@]5(C)CC[C@H](O)[C@@](C)(CO)C5CC[C@]43C)[C@H]2C1` (stereo partly drawn), the Potency result in [20] is “inactive”.

As to `CC1=CC[C@H](C(C)C)C=C1`, the Potency entry in experiment [20] is “inactive”.

Take `CC/C=C\C/C=C\C/C=C\C/C=C\C/C=C\CCCCCC(=O)O`: the activity change, negative = inhibition in [20] was 8.8% [at 3.26 µM].

As to `CCCCCCCCCCCC(=O)O`, in experiment [20], the Potency result is “inactive”.

As for `C[C@@]12CC[C@@H]3[C@@](CC[C@H]4[C@@]3(C)CCC[C@@]4(C)C(=O)O)(CC1=O)C2`, in [20], the Potency result is “inactive”.

These data come from PubChem BioAssay (NCATS).
